Screening results (PubChem)
IL1B cytotox: toxic to HUVEC cells under IL-1B stimulation; HUVEC cell count loss, Hoechst imaging, IL-1B stimulated; cell count reduction, % at 2 µM; 94,000 tested, 0.41% active;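 active = cell count reduction more than 3 SD above the screen-wide mean, cut at about 70% in these data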;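 also: normalized per plate to untreated control cells as the no-loss baseline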
VCAM1 TNFa inh: reduces TNF alpha induced VCAM1 expression in HUVEC | HUVEC TNFa-induced VCAM-1 immunofluorescence, high-content imaging | inhibition, % at 2 µM | 95,000 tested, 0.48% active | AID 802;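 active = inhibition above the batch mean plus 3 SD, with images confirmed as a hit by eye, cut at about 37% in these data; inconclusive = inhibition above that limit but hit not confirmed in images; inactive = inhibition not above that limit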;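 also: 0% = TNF-stimulated DMSO wells and 100% = unstimulated control wells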
IL1B NFkB inh: blocks IL-1B driven NFkB nuclear translocation in HUVEC cells. HUVEC IL-1B NFkB p65 nuclear translocation imaging. inhibition, % at 2 µM. 94,000 tested, 0.43% active. AID 796;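 active = inhibition above about 30% together with a positive call from visual inspection of the well image, limit read from the data; inconclusive = inhibition above a set limit but visual check negative; inactive = inhibition not above a set limit, visual check negative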;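 also: nuclear over cytoplasmic p65 intensity ratio measured by imaging; 0% = IL-1B stimulated DMSO wells and 100% = unstimulated DMSO wells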
HUVEC tox TNFa: toxic to HUVEC cells under TNF alpha stimulation; HUVEC TNFalpha-stimulated, Hoechst cell count, imaging; cell count reduction, % at 2 µM; 93,000 tested, 0.17% active;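 active = cell count reduction exceeding the screen mean by over 5 SD, scaled to untreated wells per plate, cut at about 78% in these data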;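 also: cells counted after 24 h of TNF alpha exposure following the 1 h pretreatment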
NFkB transloc pot: enhances IL-1B driven NFkB nuclear translocation. HUVEC IL-1B NFkB p65 nuclear translocation imaging. activation, % at 2 µM. 94,000 tested, 0.3% active. AID 819;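 active = activation above 40%, about the mean plus 3 SD, also judged a hit on visual image review; inconclusive = activation above 40% but not a hit on visual review; inactive = activation not above 40% and no visual hit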;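 also: percent activation is computed from the nuclear over cytoplasmic p65 intensity ratio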
Starred values were filed as active, the others as inactive; ? = inconclusive; . = not tested or not shown. Rows were chosen to be rich in hits. Some 1.5% of all compounds tested hit in one or more screens of this group.

SMILES	IL1B cytotox	VCAM1 TNFa inh	IL1B NFkB inh	HUVEC tox TNFa	NFkB transloc pot
COc1ccc(CNC(=O)Cn2nc(C(F)(F)F)c3c2CCC3)cc1	94.1*	-21.8	34.6*	-27.7	-34.6
COc1ccc(C(=O)CSc2nnc(COc3ccc(C#N)cc3)n2-c2ccccc2)cc1	-8.0	-5.3	-20.4	-16.6	20.4
Cc1nccn1CC(O)Cn1c2ccccc2c2ccccc21 (stereo not drawn)	-23.3	29.3	-46.4	-3.6	46.4*
Cc1cccc(OCCN2CSC(=S)N(C)C2)c1	-0.9	42.7*	-33.0	13.9	33.0
COc1ccc(C2C3=C(CC(C)(C)CC3=O)Nc3c2c(=O)[nH]c(=O)n3Cc2ccccc2)cc1 (stereo not drawn)	2.2	2.2	-101.7	-21.7	101.7*
CNS(=O)(=O)c1cc(OC)ccc1OC	0.5	8.8	-8.5	-28.6	8.5
Cc1cccc(OCCCN2CCCCCC2)c1	15.0	-3.4	-3.8	-2.8	3.8
Cc1ccnc(SCCn2c(N3CCCCC3)nc3c2c(=O)[nH]c(=O)n3C)n1	-92.4	2.4	-3.1	-4.3	3.1
COC(=O)c1ccc(CSc2nnc3ccccn23)o1	-2.8	8.1	-152.0	-20.3	152.0*
CCCOc1cccc(C2C(C(=O)c3ccco3)=C(O)C(=O)N2CCN(CC)CC)c1 (stereo not drawn)	-26.4	7.1	-48.6	-4.9	48.6*
CCCCS(=O)(=O)/C=C\C1C2C=CC(C2)C1S(=O)(=O)CCCC (stereo not drawn)	5.0	17.4	-3.5	49.0	3.5
COc1ccc(C(=O)C(CN2CCOCC2)c2ccccc2)cc1 (stereo not drawn)	15.1	51.2*	-8.9	0.4	8.9
Cc1ccccc1C(=O)NC(NCC1CCCO1)C(Cl)(Cl)Cl (stereo not drawn)	6.2	8.1	-11.7	3.9	11.7
COc1cc(C2C(C(C)=O)=C(O)C(=O)N2CCc2ccc(OC)c(OC)c2)ccc1O (stereo not drawn)	-23.8	16.3	17.5	-24.9	-17.5
NC(=O)C1(N2CCCCC2)CCN(C(=O)c2ccccc2)CC1	-13.2	21.4	-11.8	-54.8	11.8
O=C(c1ccc([N+](=O)[O-])cc1)N(Cc1ccc(Cl)cc1)N1C(=O)CCCC1=O	34.4	46.3*	22.7	3.2	-22.7
O=C1c2ccccc2C(=O)N1CCCCN1CCN(CCCCN2C(=O)c3ccccc3C2=O)CC1	13.5	3.4	-14.2	-15.5	14.2
CC(C)OCCCNCc1cccs1	-0.8	7.9	-6.0	-41.4	6.0
O=C(OCn1ncc(Br)c(Br)c1=O)c1ccc(F)cc1	6.9	80.7*	20.2	28.2	-20.2
CC(C)(C)NC(=O)C(c1ccsc1)N(CCc1ccccc1)C(=O)Cn1nnc2ccccc21 (stereo not drawn)	-1.1	3.7	57.5*	0.3	-57.5
CCOC(=O)Cc1c(C)c2c(O)cc(O)cc2oc1=O	-30.8	-19.1	-13.6	5.4	13.6
CCOC(=O)c1ccc(COC(=O)c2cc3ccccc3oc2=O)o1	76.3*	-5.4	2.5	6.1	-2.5
COc1ccc(S(=O)(=O)Nc2cc3c(C(C)=O)c(C)oc3c3ccccc23)cc1	39.9	79.5*	-9.1	41.4	9.1
C=CCOc1c2ccc(C(=O)NCc3ccccc3OC)cc2nn1C	-38.2	68.3*	0.7	71.6	-0.7
CC(=O)Nc1c(-c2ccccc2)nc2ncccn12	-5.8	-8.1	5.8	-16.7	-5.8
SMILES	IL1B cytotox	VCAM1 TNFa inh	IL1B NFkB inh	HUVEC tox TNFa	NFkB transloc pot
CCOC(=O)c1cnn(-c2nc3c(C)cccc3s2)c1C	-5.8	91.5*	-14.6	89.5*	14.6
CCOC(=O)C(C(=O)N(C)C)c1ncc(C(F)(F)F)cc1Cl (stereo not drawn)	-12.8	4.1	4.0	-4.7	-4.0
Cc1ccc(N/N=C/c2ccc(N3CCOCC3)cc2)cc1C	2.7	67.2*	-5.9	.	-3.3
Cc1ccc(C(=O)CSc2nnc(COc3ccc(C#N)cc3)n2-c2ccccc2)cc1	-11.8	95.9*	-2.4	8.2	2.4
Cc1cccc(NC(=O)CC2SC(=O)N(c3ccccc3)C2=O)c1 (stereo not drawn)	2.0	96.2*	3.0	78.0*	-3.0
CCCC(C)C(=O)NCc1ccccc1OC (stereo not drawn)	0.0	-3.5	-123.2	-6.0	123.2*
CCN(CC)Cc1nc2c(c(=O)[nH]1)C1(CCCCC1)Cc1ccccc1-2	89.6*	-19.3	4.8	.	-4.8
Cc1ccc2nc(SCC(=O)Nc3cc(C(F)(F)F)ccc3N3CCOCC3)[nH]c2c1	33.5	90.7*	3.1	53.9	-3.1
COC(=O)C(CCSC)NC(=O)Cn1ncc2c(=O)oc3ccccc3c21 (stereo not drawn)	-0.3	21.5	2.0	-34.8	-2.0
O=C(COC(=O)CCC(=O)c1ccc(Cl)cc1)NCC1CCCO1 (stereo not drawn)	-7.5	4.2	-1.1	-23.5	1.1
CCn1c(SCc2ccc(C)cc2)nnc1-c1cnccn1	-1.2	-5.7	-63.3	11.7	63.3*
O=C1c2ccc3c4c(ccc(c24)C(=O)N1c1ccc2ccccc2c1)CC3	-17.7	16.3	-18.1	18.3	18.1
CC1(C)CC(=O)C(C=NCC(N)=O)=C(O)C1	2.9	9.4	-2.9	-27.8	2.9
COC(=O)c1c(NC(=O)C2CC=CCC2C(=O)O)sc(C)c1C (stereo not drawn)	9.5	-6.5	-22.0	8.0	22.0
CCCN1C(=O)c2cc(C(=O)Nc3ccccc3CC)ccc2C1O (stereo not drawn)	-38.9	8.9	-2.1	2.6	2.1
COc1cccc(CSc2nc3ccccc3cc2C=O)c1	71.9*	90.3*	43.0*	30.6	-43.0
CC(C)(C)c1nc2ccccc2[nH]1	-9.3	8.9	-48.0	-6.1	48.0*
Cc1ccc(Nc2nc(CSc3nnnn3C)cs2)cc1	4.4	96.3*	0.9	-25.4	-0.9
C=CCOc1c2ccc(C(=O)NCc3ccc(OC)cc3)cc2nn1C	3.4	-9.9	5.1	-24.8	-5.1
COc1ccc(CC(C)N2CCN(c3ccccc3)CC2)cc1OC (stereo not drawn)	.	2.8	.	-40.4	.
Cn1c(C2=C(O)CN(c3ccc4c(c3)OCCO4)C2=N)nc2ccccc21	-0.5	26.4	8.8	-1.3	-8.8
O=C(CSc1nnnn1-c1ccccc1)CC(=O)Nc1ccc(Cl)cc1	-0.9	-22.0	-2.8	-42.0	2.8
COc1ccccc1C1=NN(C(=S)Nc2ccccc2)C(c2ccco2)C1 (stereo not drawn)	6.7	-3.4	10.6	-30.8	-10.6
CCC1CCCCN1C(=O)CSc1nnc(-c2cccs2)o1 (stereo not drawn)	85.7*	19.4	97.4*	-5.8	-97.4
CC1CCN(S(=O)(=O)c2ccc3[nH]c(=O)c(=O)[nH]c3c2)CC1	31.1	7.5	-2.3	-0.8	2.3
SMILES	IL1B cytotox	VCAM1 TNFa inh	IL1B NFkB inh	HUVEC tox TNFa	NFkB transloc pot
COc1cccc(NS(=O)(=O)c2ccc3[nH]cc(C(=O)NCCC(C)C)c(=O)c3c2)c1	90.9*	-4.8	19.1	-22.3	-19.1
Nc1nnc(SC2CC(=O)N(c3ccccc3)C2=O)s1 (stereo not drawn)	5.2	4.8	-11.4	-10.7	11.4
CC(/C=N/NC(=O)c1n[nH]c2c1CCC2)=C\c1ccccc1	6.2	66.8*	-31.0	69.6	31.0
O=C(OCn1ncc(Br)c(Br)c1=O)c1ccccc1Cl	43.8	34.3	64.7*	32.2	-87.5
O=C(NCC1COCCO1)C1CCN(S(=O)(=O)c2ccccc2)CC1 (stereo not drawn)	94.3*	1.6	96.5*	5.0	-96.5
C=CCSc1nc2ccccc2n1C(=O)/C=C/c1ccc(OC)c(OC)c1	3.1	-7.9	8.6	7.6	-8.6
